# From PubChem BioAssay (NCATS)
# A number with no mark means an inactive call. Calls of active or inactive are those of the source. Calls follow the shape of the dose curve; as a rule, active = well fitted inhibition curve with a large enough effect; inconclusive = small, poorly fitted or top-dose-only effect; inactive = flat fitted curve, though single readings scatter.
# Biological target: Luciferin 4-monooxygenase (Photinus pyralis) (UniProt P08659)
# Assay: Primary firefly luciferase (FLuc) qHTS assay for identification of artifact compounds. (AID 1845220); also: nearly all actives have a fitted effect of over 60% in size;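 as to activity change, negative = inhibition: plate controls were DMSO vehicle for no effect and no enzyme for full effect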
# Conditions: purified firefly luciferase, luminescence, 5 min; series mostly up to 54.1 µM; activity change, negative = inhibition: at the top concentration
# Procedure, shortened: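 Compounds sat 15 min at room temperature with 10 uM luciferin and 10 uM ATP (pH 7.6 Tris acetate). Firefly luciferase (10 nM final) was then added, and luminescence was read 5 min later. Data normalized to no-enzyme and DMSO controls were Hill-fitted.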
Compound,outcome,"activity change, negative = inhibition"
Fc1cc(F)c2c(c1)C1C=CCC1C(c1cccnc1)N2 (stereo not drawn),inactive,–
CN=C(NS(=O)(=O)c1ccc(Cl)cc1)N1C[C@H](c2ccccc2)C(c2ccc(Cl)cc2)=N1,–,2.07%
COC1CC(O[C@H]2CC[C@@]3(C)C(CCC4C3CC[C@]3(C)C(C5=CC(=O)OC5)CCC43O)C2)OC(C)C1OC1OC(COC2OC(CO)C(O)C(O)C2O)C(O)C(O)C1O (stereo partly drawn),–,-3.95% [at 11.6 µM]
Cc1c(N[C@@H](c2nnc(-c3ccc(C#N)cc3)o2)[C@H](C)O)ccc(C#N)c1Cl,–,0.758%
CC12CCC3C(C1)c1c(cc(O)c(C(=O)c4ccccc4)c1OC3(C)C)O2 (stereo not drawn),–,3.47%
C=C1C(=O)CC2OC2(C)CC2OC(=O)C(=C)C2C(O)C1OC(=O)/C(C)=C\C (stereo not drawn),–,-16.9%
CN1C(=O)[C@@H](Cc2c[nH]c3ccccc23)N=C(c2ccccc2F)c2ccccc21,inactive,–
CCCCCCC1C(=O)O[C@H](C)[C@H](NC(=O)c2cccc(NC=O)c2O)C(=O)O[C@@H](C)[C@@H]1OC(=O)CC(C)C (stereo partly drawn),–,4.87%
C=C(C)[C@@]12O[C@@H]1[C@@]1(C)C(=CC2=O)CC[C@@H](OC(C)=O)[C@@H]1C,–,4.91%
c1ccc([C@@H]2C[C@H]2NC2CCNCC2)cc1,–,-38.4%
CC(C)[C@H]1OC(=O)[C@H](Cc2ccccc2)N(C)C(=O)[C@@H](C(C)C)OC(=O)[C@H](Cc2ccccc2)N(C)C(=O)[C@@H](C(C)C)OC(=O)[C@H](Cc2ccccc2)N(C)C1=O,–,-11.4% [at 25.7 µM]
CC[C@H](O)[C@@H](C)[C@H]1O[C@@H]1C[C@H](C)/C=C/C=C(\C)[C@H]1OC(=O)C[C@H](O)CC[C@@](C)(O)[C@@H](OC(C)=O)/C=C/[C@@H]1C,–,-6.15%
C=C1C2(C)CC3C(C)(O)C4=CC(=O)OC(C)(C)C4=CCC3(C)C13C(=O)OC(C)C3(O)C2=O (stereo not drawn),–,-8.5% [at 25.7 µM]
CN(C)[C@@H]1C(=O)C(C(N)=O)=C(O)[C@@]2(O)C(=O)C3=C(O)c4c(O)ccc(Cl)c4[C@@](C)(O)C3C[C@@H]12 (stereo partly drawn),–,-2.44%
CC(=O)O[C@H]1C[C@]2(O)[C@@H]3CC[C@@H]4C[C@@H](O)CC[C@]4(C)[C@H]3CC[C@]2(C)[C@H]1c1ccc(=O)oc1,–,-3.22%
CN1CCC2=C(C1)c1ccccc1Cc1ccccc12,–,2.93%
C=C(C)C(=O)O[C@H]1[C@@H]2[C@H](C)C(=O)O[C@@H]2C[C@@H](C)[C@@H]2C=CC(=O)[C@]21C,–,4.03%

Compound,outcome,"activity change, negative = inhibition"
CCOc1ccc(Oc2ccc(OCc3cc(F)ccc3F)cc2)c(N)c1,–,2.16%
CCN1C[C@]2(COC)CC[C@H](O)[C@@]34C5C[C@@H]6[C@@H](OC)C[C@@](OC(C)=O)(C5[C@@H]6OC(C)=O)[C@H]([C@H](OC)C23)[C@@H]14 (stereo partly drawn),–,-1.54% [at 25.7 µM]
CC(C)[C@H](NC(=O)c1nn(Cc2ccc(F)cc2)c2ccccc12)C(N)=O,–,-10.4%
CCCN(CCC)[C@@H]1CCc2ccc3[nH]c(C#N)cc3c2C1,–,0.812%
Cc1ccc2c(c1)[C@H]1CN(C)CC[C@H]1N2C(=O)CSc1nnnn1-c1ccc(Cl)cc1,inactive,–
COC1CCCC(C)OC(=O)Cc2cc(O)cc(O)c2C(=O)C1 (stereo not drawn),–,0.373%
C[C@]12CC[C@H](O)C[C@@H]1CC[C@@H]1[C@@H]2CC[C@]2(C)C(=O)CC[C@@H]12,inactive,–
CC(=O)OC[C@]12[C@H](OC(C)=O)C(=O)[C@@H]3[C@@H](O)[C@@]14O[C@@]3(C)COC(=O)c1cccnc1[C@@H](C)[C@H](C)C(=O)O[C@@H]([C@H](OC(C)=O)[C@@H]2OC(C)=O)[C@]4(C)O,–,2.86% [at 25.7 µM]
C#C[C@]1(O)CC[C@H]2[C@@H]3CC[C@H]4Cc5nc6nc7ccccc7n6cc5C[C@]4(C)[C@H]3CC[C@@]21C,–,0.536%
CN1C(=O)N(c2ccc(C#N)c(C(F)(F)F)c2)C(=O)[C@@]1(CO)c1ccccc1,–,2.14%
CCCCCn1cc(C(=O)Oc2cccc3cccnc23)c2ccccc21,–,-0.537%
COc1cc(O)c2c(c1)CCC[C@@H](O)[C@H](O)C(=O)/C=C\C[C@H](C)OC2=O,–,-8.51%
C[C@]12CC[C@H](O)C[C@@H]1CC[C@@H]1[C@@H]2CC[C@]2(C)[C@@H](C3=CC(=O)OC3)CC[C@]12O,–,0.269%
COC(=O)C12C(=O)C(C)(O)C(=O)C1(C)C(C)=CC1C34CCC(OC3=O)C(C)(C)C4CCC12C (stereo not drawn),–,-15.7% [at 25.7 µM]
CC1=CC2OC3CC(O)[C@](C)([C@@]2(C)C(O)C1=O)[C@]31CO1 (stereo partly drawn),–,0.603%
CN1Cc2c(ccc3c2OCO3)[C@@H]2[C@H]1c1cc3c(cc1C[C@@H]2O)OCO3,–,3.11%
